MARV entry inh – blocks Marburg virus binding to or entry into cells; Marburg virus pseudotyped entry inhibition, cell reporter; AID 540276; actives 1.8% (n = 300,000); Potency, µM (doses to about 37.8 µM), without a hit: at the highest dose activity change, negative = inhibition, most hits filed as inhibitors; calls by dose curve; tested in HEK293 cells; also: potency is read from the fitted curve at half-maximal effect
FMDV inh – foot and mouth disease virus antiviral activity; FMDV antiviral cell-based qHTS; Potency, µM (highest dose often 57.9 µM), without a hit: top-dose activity change, negative = inhibition, most hits filed as inhibitors; actives 1.2% (n = 410,000); calls by dose curve; tested in HEK293T cells; also: read-out not given here; potency is read from the fitted curve at half-maximal effect; nearly all actives have a fitted effect of over 45% in size
LASV entry inh – blocks Lassa virus binding to or entry into cells | Lassa virus pseudotype entry inhibition, cell reporter | Potency, µM (series often up to 37.9 µM), inactives show at the top dose activity change, negative = inhibition, hits mostly inhibitors | actives 1.2% (n = 300,000) | AID 540256; calls by dose curve; tested in HEK293 cells; also: potency is read from the fitted curve at half-maximal effect; nearly all actives have a fitted effect of over 50% in size
HCMV inh – inhibitors of human cytomegalovirus; activity change, negative = inhibition, % at 57.5 µM; HFF cells, HCMV-luciferase reporter, 72 h; active compounds read low; actives 4.5% (n = 410,000); in the data active = activity change below about -60%; inconclusive = no clear call, values can overlap the other calls; inactive = above about -39%
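Luciferase read-out from HCMV-luciferase-infected HFFs (MOI 1 PFU/cell) 72 h post infection at 37C; compounds added after 16 h cell attachment; activity normalized between buffer-only basal and Salinomycin (10uM) inhibitor controls.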
Active calls of the source: *; ? = inconclusive; · = no result given; ! = not active in a repeat; [ ] = another dose, or the depositor's remark. Shown are actives, neighbours in structure and some others; about 6.2% of the full set was active somewhere. % is scaled to controls: 0 for no effect and ±100 for the full control effect.

SMILES | MARV entry inh | FMDV inh | LASV entry inh | HCMV inh
CCOCCCNC(=O)/C(C#N)=C/c1cc(OC)c(O)c([N+](=O)[O-])c1 | ? | -15% | ? | -3
COC(=O)C1N[C@@H]([C@@H](NC(=O)COc2ccccc2)C(=O)NCc2ccccc2)SC1(C)C (stereo partly drawn) | · | -21% | · | -22
Cc1cc(NC(=O)CSc2nnc(-c3ccco3)n2Cc2ccco2)no1 | 0% | -14% | 3% | 17
CCOC(=O)Cc1csc(NC(=O)C2C3C=CC(C3)C2C(=O)O)n1 (stereo not drawn) | 7%[46.1 µM] | -3% | 22% | -101*
Cc1occc1C(=O)N/N=C/c1cccnc1 | -1% | 0% | ? | 0
Cc1ccc(NC(=S)NCc2ccc(S(N)(=O)=O)cc2)cc1Cl | -5%[46.1 µM] | -10% | 16% | -81*
CC(=O)Nc1cccc(NC(=O)CSc2nccn2Cc2ccco2)c1 | 14% | -27% | 13% | -70*!
CS(=O)(=O)N(Cc1ccccc1)c1ccc(C(=O)Nc2ccc(C(N)=O)cc2)cc1 | · | -5% | · | -11
COC(=O)c1ccc(OCC(O)CN2C(=O)c3ccccc3C2=O)cc1 (stereo not drawn) | · | -2% | · | -3
Cc1ccc(C(O)c2ncc(-c3ccc4ccccc4c3)[nH]2)cc1F (stereo not drawn) | · | 33% | · | 44
COc1ccc(C=C2C(=O)NC(=S)NC2=O)cc1 | 21% | ? | 16% | ?
Cc1ccc(N=Nc2cc(C)ccc2O)c(C)c1 | · | 73% | · | -7
CSC1=NCCN1C(=O)COc1ccc2ccccc2c1 | · | -1% | · | -20
O=C(c1ccco1)N1CCN(Cc2c(Cl)cccc2Cl)CC1 | · | 0% | · | 35
Cc1ccccc1C(=O)Nc1ccccc1N1CCCCC1 | ? | -20% | -3%[46.1 µM] | ?
O=c1cc(Cl)c(-c2ccccc2)nn1Cc1ccc(Cl)cc1 | -1% | -14% | -24% | -64*
COc1cc(/C(C)=N/NC(=O)Cc2c(C)[nH][nH]c2=O)ccc1O | 29% | -13% | 16% | -67*
CCN(CC)CC(=O)Nc1ccc(Oc2ccc(NC(=O)CN(CC)CC)cc2)cc1 | 4µM* | -21% | -27% | -40
O=C(C1CC(=O)N(c2ccc3c(c2)OCCO3)C1)N1CCN(c2ccccc2O)CC1 (stereo not drawn) | · | ? | · | 20
COc1ccccc1NS(=O)(=O)c1cc(NC(=O)c2sccc2C)ccc1N1CCCC1 | ? | 91% | -18% | ?
COc1cccc(CNCC(=O)N2C(C)CCCC2C)c1 (stereo not drawn) | -23% | 2% | ? | 26
COC(=O)CS(=O)(=O)c1nc2ccccc2nc1N1CCCCC1 | -29%[46.1 µM] | -14% | 20%[46.1 µM] | -66*
NS(=O)(=O)c1cc(C(=O)OCC(=O)c2ccc3c(c2)OCCO3)ccc1Cl | · | 55% | · | 1
CCCc1nc2c(=O)n(C)c(=O)nc-2n(C)n1 | ? | 2.5µM* | 1µM* | -99*
COc1ccc(C(=O)Nc2ccc3nc4c(c(Nc5ccccc5OC)c3c2)CCCC4)c(OC)c1 | 2.5µM* | -6% | -4%[46.1 µM] | -9
SMILES | MARV entry inh | FMDV inh | LASV entry inh | HCMV inh
O=[N+]([O-])c1nccn1CCCCCCCCCCCN1CCOCC1 | · | 0% | · | -35
COc1ccc(-c2cc(C(=O)Nc3sc4c(c3C#N)CCCC4)c3ccccc3n2)cc1 | ? | 1% | 0% | -32
O=Cc1ccc(O)c2ncccc12 | ? | -15% | ? | ·
Cc1cc(N(C)C)c(C#N)c(N2CCOCC2)n1 | 7%[46.1 µM] | -17% | 0% | 12
COc1ccc(C(=O)NC(=S)Nc2ccc(CN3CCOCC3)cc2)cc1 | -20%[14.2 µM] | ? | ? | 25
Cc1ccc(NC(=O)c2ccc(N/N=C/c3cccc(O)c3)c([N+](=O)[O-])c2)cc1 | ? | 0% | ? | -87*
C/C(=N\NS(=O)(=O)c1ccc(Br)cc1)c1ccc(-n2ccnc2)cc1 | · | 118% | · | -10
N#C/C(=C\c1c(Oc2ccc(Cl)cc2)nc2ccccn2c1=O)C(=O)NC1CCS(=O)(=O)C1 (stereo not drawn) | ? | 20µM* | 3.5µM* | 23
CCOC(=O)c1c(-c2ccc(C)cc2)csc1NC(=S)NC(=O)c1ccccc1 | 1.8µM* | ? | 2.1µM* | ?
CCO[C@H]1OC(C(=O)N2CCN(C)CC2)=C[C@@H](C)[C@@H]1CCCO | · | -9% | · | -97*
O=C(CCCc1ccccc1)Nc1cccc(C(=O)O)c1 | 2.5µM* | 14µM* | ? | 41
Cc1ccc(OCCCCn2cnc3ccccc32)cc1 | -7%[46.1 µM] | -10% | -1%[46.1 µM] | 10
